40 compounds from PubChem BioAssay (NCI) can be followed below.

Several values for one entry are separate records, joined by “and”; a condition that tells them apart may be missing. Equal entries are not always repeated. About 83,000 compounds went through this panel and 20% of them were active in at least one assay; those are over-represented in the sample as a whole.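 Single-concentration screen, 48 h exposure, 96-well plates. Endpoint: percent growth. Below 10 = active.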 Values without a mark were called inactive. Activity calls are given as the source filed them.

One test deals with SK-MEL-28 melanoma. The test is described as follows: NCI-60 one-dose screen, 48 h (100 = growth as untreated, 0 = no growth, -100 = all killed). Conditions: 10 µM unless noted.
In the case of `O=C(CN1CCN(c2cc(=O)[nH]c3ccc(F)cc23)CC1)N(c1ccccc1)c1ccccc1`, the growth is 111%.
Still for that read-out and setting: in the case of `CN1CCN(c2ccc(Nc3nc(NCCCNS(=O)(=O)c4cccc(F)c4)c4sccc4n3)cc2)CC1` it was -77.4% (active); in that of `COc1ccc(C(=NNS(=O)(=O)c2ccc(C)cc2)c2ccccc2)cc1OC`, 108%; in that of `COc1ccc(/C=N/NC(=O)c2c(N)nn(C)c2Nc2ccccc2)cc1Oc1ccccc1`, 102%.
On the same count and under the same terms, for `C#C[C@]1(O)CC[C@H]2[C@@H]3CC=C4c5sc(NCc6ccccc6)nc5CC[C@]4(C)[C@H]3CC[C@@]21C` the value was 12.7%; for `Cc1cc(NS(=O)(=O)c2ccc(NC(=O)CSc3nc4ccccc4c(=O)n3-c3ccccc3)cc2)no1`, 95.9%.
For `CC(C)NC(=O)c1cc(-c2ccc(NC(=O)Nc3ccc(F)c(C(F)(F)F)c3)cc2)nc2cccnc12`, the growth was 100%.
Still for that read-out and setting: in the case of `CCOC(=O)c1cccnc1Nc1ccc(NC(=O)Nc2ccc(Cl)c(C(F)(F)F)c2)cc1` it was 43.7%; in that of `O=C(CSc1nc2ccccc2c(=O)n1-c1ccc(S(=O)(=O)Nc2ccc(Cl)nn2)cc1)Nc1ccc(S(=O)(=O)Nc2ccc(Cl)nn2)cc1`, 106%; in that of `COc1cc(-c2nc(-c3ccccc3)[nH]c2-c2ccnc(NCCCNS(=O)(=O)c3ccc(C(F)(F)F)cc3)n2)ccc1Cl`, 63.1% and 44.4%.
`Cc1csc(/N=C(N)/N=C(\N)c2cccc(C#N)c2)n1`: the growth was 74.6%.
On the same count and under the same terms, in the case of `CC[C@]12C=CCN3CC[C@]4(C(=C(C(=O)OC)C1)Nc1cc5c(cc14)[C@@H]1[C@H](O5)[C@@H](O)[C@@]4(CC)CC(C(=O)OC)=C5Nc6cc(O)ccc6[C@@]56CCN1C46)C32` (stereo partly specified) it was 17.4%.
On to `COc1ccc(OC)c(CCn2cncc2-c2c[nH]c3ccc(Cl)cc23)c1`, for which the growth is 67.7%.
The same measure, in the same setting: in the case of `Cc1ccc(-c2cc3nc(C(Cl)Cl)nc(-c4ccc(S(=O)(=O)N(C)C)cc4)n3n2)cc1` it was 99.5%; in that of `CC1=C(C)C(=O)C(Nc2cccc(C(=O)OC(C)(C)C)c2)=C(Cl)C1=O`, 104%; in that of `COC(=O)c1ccc(NC2=C(Cl)C(=O)C(C)=C(C)C2=O)cc1`, 75.9%.
Regarding `Cc1nc(/N=C(N)/N=C(\N)c2cccc(Br)c2)sc1C`, the growth was 72.8%.
Take `COC(=O)c1cccc(NC2=C(Cl)C(=O)c3nc(C)ccc3C2=O)c1`: the growth was 93.6%.
Turning to `CN(C)c1ccc(/C=N/Nc2nc(N/N=C/c3ccc(N(C)C)cc3)nc(N3CCCCC3)n2)cc1`, the growth is 41.7%.
The same measure, in the same setting: in the case of `OCC(Nc1ncnc2ccc(-c3cnc4cnccn34)cc12)c1ccccc1` (stereo unspecified) it was 97.8%; in that of `CCOC(=O)c1c(NC(=O)c2cccc(C(F)(F)F)c2)sc2c1CCC(=O)C2`, 89.2%.
Same read-out and setting: for `CN1CCN(c2ccc(Nc3nc(NCCCNS(=O)(=O)c4ccc(Cl)cc4)c4sccc4n3)cc2)CC1` the value was -71.9% (active).
In the case of `CCOC(=O)C(=O)Nc1ccc2c(ccn2C(=O)c2cccc(F)c2)c1`, the growth was 99.1%.
Still for that read-out and setting: for `CCOc1cccc(/C(N)=N/C(N)=N/c2nc3ccccc3s2)c1` the value was 105%.
The same measure, in the same setting: in the case of `CN1CCN(c2ccc(Nc3nc(NCCCNS(=O)(=O)c4ccc(C(F)(F)F)cc4)c4sccc4n3)cc2)CC1` it was -92.8% (active); in that of `Cc1ccc2c(n1)C(=O)C(Cl)=C(Nc1cccc(C(F)(F)F)c1)C2=O`, 78.5%.

For the next test, the system named is SK-MEL-2 melanoma. Described as above. The note with it: 10 µM unless noted.
`Cc1cc(Br)ccc1-n1cc(C#N)c(N)c1C(=O)c1ccc(Br)cc1`: the growth is 108%.
Same read-out and setting: in the case of `CCCCCCN1C=C/C(=C\C(=O)n2ccc3ccccc32)c2ccccc21` it was 76%.
On the same count and under the same terms, for `Cc1ccc(CSC2=C(Cl)CN(c3ccc(Cl)cc3)C2=O)cc1` the value was 104%; for `Clc1ccc(CSc2nnc(-c3ccc(Cl)cc3)n2-c2ccccc2)cc1`, 85.9%; for `NS(=O)(=O)c1ccc(CCn2c(-c3ccc(C(=O)O)cc3)nc(-c3ccccc3)c2-c2ccccc2)cc1`, 104%.
As to `CC(=C(c1ccc(OCCCN(C)C)cc1)c1ccc(OCCCN(C)C)cc1)c1ccc(Cl)cc1`, the growth is 99.3%.
As to `CC[C@]12CC(C(=O)OC)=C3Nc4ccccc4[C@@]34CCN(C14)[C@@H]1c3cc4c(cc3O[C@@H]1[C@H]2O)NC1=C(C(=O)OC)C[C@@]2(CC)C3N(CC[C@@]143)C[C@H]1O[C@H]12` (stereo partly specified), the growth is 40.8%.
On the same count and under the same terms, in the case of `Cc1ccc(-c2csc(N/N=C/c3cccs3)n2)cc1` it was 111%.
On the same count and under the same terms, in the case of `CN1CCC[C@]2(C)[C@H]3CC[C@@H]4[C@@H]5[C@H]6OC[C@@]5(CCC6(C)C)CC[C@@]4(C)[C@]3(C)CC[C@H]2C1(C)C` it was 108%; in that of `O=S(=O)(Oc1ccc(-c2cn3ccoc3n2)cc1)c1cccc(C(F)(F)F)c1`, 104%.
Turning to `CC(Nc1c(C#N)cnc2ccc(-c3cncc(-c4n[nH]c(=O)o4)c3)cc12)c1ccccc1` (stereo unspecified), the growth is -34% (active).
Turning to `C#CCN(C)CCCOc1ccc(NC(=O)CCCCCCCCC(=O)NO)cc1Cl`, the growth is 96.7%.
On the same count and under the same terms, in the case of `CCCc1cc2cc(-n3nc(CC)c4c3CC(C)(C)CC4=O)cc(NC3CCC(O)CC3)c2c(=O)[nH]1` (stereo unspecified) it was 53.1%.
The same measure, in the same setting: for `O=C(CN1CCN(c2cc(=O)[nH]c3ccc(F)cc23)CC1)N(c1ccccc1)c1ccccc1` the value was 106%; for `CN1CCN(c2ccc(Nc3nc(NCCCNS(=O)(=O)c4cccc(F)c4)c4sccc4n3)cc2)CC1`, 96.8%; for `COc1ccc(C(=NNS(=O)(=O)c2ccc(C)cc2)c2ccccc2)cc1OC`, 101%.
On the same count and under the same terms, in the case of `COc1ccc(/C=N/NC(=O)c2c(N)nn(C)c2Nc2ccccc2)cc1Oc1ccccc1` it was 101%; in that of `C#C[C@]1(O)CC[C@H]2[C@@H]3CC=C4c5sc(NCc6ccccc6)nc5CC[C@]4(C)[C@H]3CC[C@@]21C`, -17.9% (active); in that of `Cc1cc(NS(=O)(=O)c2ccc(NC(=O)CSc3nc4ccccc4c(=O)n3-c3ccccc3)cc2)no1`, 109%.
Regarding `CC(C)NC(=O)c1cc(-c2ccc(NC(=O)Nc3ccc(F)c(C(F)(F)F)c3)cc2)nc2cccnc12`, the growth was 107%.
The same measure, in the same setting: for `CCOC(=O)c1cccnc1Nc1ccc(NC(=O)Nc2ccc(Cl)c(C(F)(F)F)c2)cc1` the value was 37.2%; for `O=C(CSc1nc2ccccc2c(=O)n1-c1ccc(S(=O)(=O)Nc2ccc(Cl)nn2)cc1)Nc1ccc(S(=O)(=O)Nc2ccc(Cl)nn2)cc1`, 120%; for `COc1cc(-c2nc(-c3ccccc3)[nH]c2-c2ccnc(NCCCNS(=O)(=O)c3ccc(C(F)(F)F)cc3)n2)ccc1Cl`, 74.8% and 43.8%.
For the compound `Cc1csc(/N=C(N)/N=C(\N)c2cccc(C#N)c2)n1`, the growth was 47.8%.
On the same count and under the same terms, for `CC[C@]12C=CCN3CC[C@]4(C(=C(C(=O)OC)C1)Nc1cc5c(cc14)[C@@H]1[C@H](O5)[C@@H](O)[C@@]4(CC)CC(C(=O)OC)=C5Nc6cc(O)ccc6[C@@]56CCN1C46)C32` (stereo partly specified) the value was 16.1%; for `COc1ccc(OC)c(CCn2cncc2-c2c[nH]c3ccc(Cl)cc23)c1`, 19%.
On the same count and under the same terms, in the case of `Cc1ccc(-c2cc3nc(C(Cl)Cl)nc(-c4ccc(S(=O)(=O)N(C)C)cc4)n3n2)cc1` it was 113%.
As for `CC1=C(C)C(=O)C(Nc2cccc(C(=O)OC(C)(C)C)c2)=C(Cl)C1=O`, the growth is 95.8%.
Consider `COC(=O)c1ccc(NC2=C(Cl)C(=O)C(C)=C(C)C2=O)cc1`, for which the growth is 69.1%.
The same measure, in the same setting: for `Cc1nc(/N=C(N)/N=C(\N)c2cccc(Br)c2)sc1C` the value was 64%; for `COC(=O)c1cccc(NC2=C(Cl)C(=O)c3nc(C)ccc3C2=O)c1`, 101%; for `CN(C)c1ccc(/C=N/Nc2nc(N/N=C/c3ccc(N(C)C)cc3)nc(N3CCCCC3)n2)cc1`, 111%.
Still for that read-out and setting: in the case of `OCC(Nc1ncnc2ccc(-c3cnc4cnccn34)cc12)c1ccccc1` (stereo unspecified) it was 45%.
Take `COc1ccc(-c2cc(-c3ccc(N4CCOCC4)cc3)n3c(n2)nc2ccccc23)cc1OC`: the growth is 97.8%.
As for `CCOC(=O)c1c(NC(=O)c2cccc(C(F)(F)F)c2)sc2c1CCC(=O)C2`, the growth was 71.9%.
As for `CN1CCN(c2ccc(Nc3nc(NCCCNS(=O)(=O)c4ccc(Cl)cc4)c4sccc4n3)cc2)CC1`, the growth was -9.34% (active).
In the case of `CCOC(=O)C(=O)Nc1ccc2c(ccn2C(=O)c2cccc(F)c2)c1`, the growth was 99.8%.
Same read-out and setting: in the case of `CCOc1cccc(/C(N)=N/C(N)=N/c2nc3ccccc3s2)c1` it was 117%; in that of `CN1CCN(c2ccc(Nc3nc(NCCCNS(=O)(=O)c4ccc(C(F)(F)F)cc4)c4sccc4n3)cc2)CC1`, -91% (active).
Still for that read-out and setting: for `Cc1ccc2c(n1)C(=O)C(Cl)=C(Nc1cccc(C(F)(F)F)c1)C2=O` the value was 99.7%.
